Laboratory results reported in PubChem BioAssay.
Several values for one entry are separate records, joined by “and”; a condition that tells them apart may be missing. Equal values may be shown once. Activity calls are given as the source filed them.

Legend:
Albumin (Bos taurus) = Albumin (Bos taurus) (UniProt P02769); assay: compounds binding labelled BSA control protein – biochemical, small-molecule microarray, Alexa647 label, 635/667 nm fluorescence, artefact control for SMM control protein annotation, profiling panel (AID 1118); conditions: BSA-A647 binding, fluorescence 635 nm, higher = more signal;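 also: score merges 667 nm emission intensity and signal-to-noise per printed compound spot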
[1] = probe aXIP binding to arrayed compounds – biochemical, NeuroSMM set, 635/667 nm fluorescence, primary screen (AID 1119); conditions: small-molecule microarray, higher = more signal, called active from +8 up or from −8 down;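 also: probe is the protein aXip251-270 applied at 1 µg/mL to compound-printed slides; binding of probe to printed compounds measured as 667 nm fluorescence plus signal to noise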
[2] = probe aNOTCH3 binding on compound microarray – biochemical, small-molecule microarray, 635/667 nm fluorescence, primary screen (AID 1120); conditions: higher = more signal;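 also: probe is a biotin-tagged antibody raised against NOTCH3 rather than NOTCH3 protein; score merges spot fluorescence near 667 nm with spot signal to noise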
[3] = probe aNOTCH2 binding on compound microarray – biochemical, small-molecule microarray, 635/667 nm fluorescence, primary screen (AID 1121); conditions: higher = more signal;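 also: score merges feature fluorescence read at 667 nm with its signal to noise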
[4] = target: Carbonic anhydrase 2 (Homo sapiens) (UniProt P00918); assay: compounds binding carbonic anhydrase 2 – biochemical, small-molecule microarray, Alexa647-labelled CAII, profiling panel (AID 1122); conditions: CAII-A647 binding fluorescence, higher = more signal
[5] = COS7 lysate on small-molecule microarray, probe aHis, 635 nm (AID 1123); conditions: COS7 cell lysate, fluorescence, higher = more signal;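 also: z-score combines 667nm fluorescence intensity with signal-to-noise per printed compound spot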
[6] = probe aLAP1 signal on lysate-treated microarray – cell lysate, small-molecule microarray, COS7 lysate, primary screen (AID 1124); conditions: probe aLAP1, fluorescence, higher = more signal;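 also: lysate comes from COS7 cells expressing LAP1 and is applied at 0.3 µg/mL; score merges spot fluorescence near 667 nm with signal-to-noise over triplicate slides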
Sam68 (KHDRBS1) = assay: compounds binding KHDRBS1 protein – biochemical, small-molecule microarray, 635 nm fluorescence, primary screen (AID 1125); conditions: higher = more signal;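 also: score merges 667 nm channel intensity with signal to noise over triplicate slides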
[7] = tested on: Chordin-like protein 2 (CHRDL2); assay: compounds binding chordin-like 2 – biochemical, small-molecule microarray, 635 nm fluorescence, primary screen (AID 1126); conditions: fluorescence 635 nm, higher = more signal;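 also: printed compound slides probed with Chrdl2 protein at 4 µg/mL for 1 h at 4 C; score merges 667 nm emission intensity with signal to noise over three replicate slides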
[8] = target: Concanavalin-A (Canavalia ensiformis) (UniProt P02866); assay: compounds binding concanavalin A lectin – biochemical, small-molecule microarray, Alexa647 label, 635 nm, artefact control for SMM control protein annotation, primary screen (AID 1127); conditions: ConA-A647 binding fluorescence, higher = more signal;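 also: z combines 667 nm emission intensity with signal-to-noise across three replicate slides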
Chain of Concanavalin-A (Canavalia ensiformis) (P02866 whole entry, looked up): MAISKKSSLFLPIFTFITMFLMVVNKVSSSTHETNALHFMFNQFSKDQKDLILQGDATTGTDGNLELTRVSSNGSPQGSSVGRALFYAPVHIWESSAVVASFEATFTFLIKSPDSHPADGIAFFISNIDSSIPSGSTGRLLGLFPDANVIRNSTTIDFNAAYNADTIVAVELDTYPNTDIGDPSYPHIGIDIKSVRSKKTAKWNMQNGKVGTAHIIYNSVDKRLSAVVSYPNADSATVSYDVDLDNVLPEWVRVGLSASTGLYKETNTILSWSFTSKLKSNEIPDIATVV

Chain of Albumin (Bos taurus) (P02769 whole entry, looked up): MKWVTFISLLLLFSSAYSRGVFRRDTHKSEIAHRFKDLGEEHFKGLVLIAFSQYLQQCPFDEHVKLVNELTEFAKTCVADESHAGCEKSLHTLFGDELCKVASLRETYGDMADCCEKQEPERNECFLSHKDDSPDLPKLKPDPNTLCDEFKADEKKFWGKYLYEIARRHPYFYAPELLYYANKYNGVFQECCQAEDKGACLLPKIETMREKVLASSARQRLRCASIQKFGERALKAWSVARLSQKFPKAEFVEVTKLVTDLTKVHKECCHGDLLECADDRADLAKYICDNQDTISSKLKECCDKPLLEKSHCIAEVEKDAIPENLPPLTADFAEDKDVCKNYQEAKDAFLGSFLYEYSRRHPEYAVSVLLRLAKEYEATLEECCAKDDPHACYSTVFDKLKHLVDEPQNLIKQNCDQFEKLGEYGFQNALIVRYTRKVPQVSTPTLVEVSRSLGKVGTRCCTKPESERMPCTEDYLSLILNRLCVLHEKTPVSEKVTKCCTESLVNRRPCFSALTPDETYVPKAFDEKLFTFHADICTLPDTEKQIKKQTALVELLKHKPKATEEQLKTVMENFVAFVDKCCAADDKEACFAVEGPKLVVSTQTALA

SMILES | composite z-score (Albumin (Bos taurus)) | composite Z-score [1] | composite z-score [2] | composite z-score [3] | composite z-score [4] | composite z-score [5] | composite z-score [6] | composite z-score (Sam68 (KHDRBS1)) | composite z-score [7] | composite z-score [8]
Cc1ccc(S(=O)(=O)N[C@H]2COC(=O)[C@@H](C)COC(=O)[C@H](C)NC(=O)CC=C[C@H]2C)cc1 | -0.965 | 1.17 (inactive) | -0.0931 | -0.14 | -0.338 | -0.49 | -0.34 | 0.122 | 0.954 | -0.681
C=C[C@@H](C)[C@@H](O)c1ccc(O)c2ccccc12 | -0.154 and -0.436 | -0.014 (inactive) and 0.196 (inactive) | -0.413 and -0.52 | -0.232 and -0.193 | 0.0119 and 0.72 | -0.024 and 0.351 | -0.237 and -0.0579 | -0.785 and -0.587 | -0.0684 and 0.351 | -0.419 and -0.81
C=C[C@@H](OC)[C@H](O)c1ccc(OCCO)cc1 | -0.128 and 0.397 | -0.158 (inactive) and -0.292 (inactive) | -0.323 and -0.465 | -0.227 and -0.142 | 0.831 and 0.847 | -0.236 and -0.474 | 1.48 and -0.402 | -0.352 and -1.38 | -0.866 and -1.44 | -1.26 and -1.04
C=CCN(C(=O)C(c1cccs1)N(C(=O)/C=C\C(=O)O)c1ccc(CCO)cc1)C(C)(C)C (stereo not given) | 0.779 and 0.432 | -0.374 (inactive) and -0.419 (inactive) | -0.312 and -0.448 | -0.0708 and -0.0924 | 0.663 and 0.867 | 2.45 and 2.51 | 0.904 and 1.16 | -0.847 and -1.43 | -1.74 and -2.91 | -0.941 and -0.744
CCOC(=O)[C@@H]1CC2O[C@]23C[C@@H]1C(=O)N1CCC[C@@H]1[C@H]3O[Si](C)(C)C(C)(C)C (stereo not given in full) | -0.8 and -0.548 | 0.223 (inactive) and 0.413 (inactive) | -0.11 and -0.128 | -0.2 and -0.0949 | -0.396 and 0.106 | -0.645 and 0.205 | -0.452 and 0.103 | -1.37 and -0.191 | 0.1 and -0.201 | -1.82 and -0.262
C=CCN(CCCC)C(=O)C(c1cccs1)N(CCOCCO)C(=O)/C=C\C(=O)O (stereo not given) | -0.717 and 0.789 | -0.67 (inactive) and -0.0169 (inactive) | -0.362 and -0.189 | -0.14 and -0.115 | 0.916 and 0.734 | 0.0303 and 1.6 | -0.672 and 0.9 | -1.2 and -0.24 | -1.6 and -0.769 | -2.03 and -0.878
CON(C)C(=O)c1nnc2c3ccccc3n(S(=O)(=O)c3ccc(C)cc3)c2n1 | 0.622 and 0.0016 | 0.891 (inactive) and 0.79 (inactive) | -0.0111 and 0.211 | -0.104 and -0.109 | 0.393 and 0.481 | 0.19 and 1 | 0.101 and 0.208 | 0.41 and 1.3 | 0.828 and 0.553 | 1.1 and 1.14
C=C[C@H](OC)[C@@H](O)c1ccc(O)c(F)c1 | 0.0861 and -0.58 | -0.244 (inactive) and 0.209 (inactive) | -0.592 and -0.454 | -0.239 and -0.225 | 0.274 and -0.771 | -0.541 and -0.37 | -0.474 and -0.637 | -1.1 and -1.43 | -2.38 and -1.91 | -1.97 and -1.23
CO[C@@H]1C=CCC(=O)N2CCC[C@H]2C(=O)OC[C@H](C)C(=O)OC[C@H]1C | 0.987 | 0.392 (inactive) | -0.0077 | 0.012 | 0.403 | -0.555 | -0.795 | 0.216 | 1.01 | -0.607
CCCCN1CC=CC23O[C@@H]4C=CCCOC(=O)C4[C@H]2C(=O)N(C(C)CO)[C@@H]3C1=O (stereo not given in full) | -0.12 and -0.441 | -0.238 (inactive) and -0.166 (inactive) | -0.222 and -0.0647 | -0.21 and -0.147 | 0.837 and 0.777 | 0.462 and 0.472 | 0.216 and 0.436 | 0.206 and -0.0241 | 0.375 and -0.0584 | -1.63 and 0.0212
C=CCN(CCCC)C(=O)C1N(CCCCCCO)C(=O)C2C(C(=O)O)C3C=CC21O3 (stereo not given) | -1.52 and -1.4 | 0.0063 (inactive) and 0.131 (inactive) | -0.555 and -0.323 | -0.222 and -0.185 | 0.913 and 0.938 | -0.809 and 0.159 | 0.861 and 0.0304 | -0.243 and -0.577 | -1.56 and -3.19 | -2.11 and -0.791
C=C[C@H](OC)[C@@H](O)c1ccc(OCCO)cc1 | -1.69 and -0.599 | 0.459 (inactive) and -0.239 (inactive) | -0.437 and -0.465 | -0.248 and -0.242 | 0.934 and 0.835 | -0.358 and -0.494 | 0.581 and -0.234 | -0.924 and -0.595 | -2.3 and -0.674 | -2.17 and -0.715
CC(C)[Si]1(C(C)C)OCc2cc(C3CC3)nc(CCc3ccccc3)c21 | -0.367 and -0.0511 | -0.145 (inactive) and -0.387 (inactive) | -0.0716 and -0.135 | -0.155 and -0.176 | -0.344 and 0.027 | -0.416 and 0.368 | -0.0371 and -0.455 | -0.636 and 0.47 | 0.32 and 0.195 | 0.211 and 0.513
CC(CO)N1C(=O)[C@@H]2C3C(=O)OCCC=C[C@H]3OC23C=CCN(c2ccc4ccccc4c2)C(=O)[C@@H]13 (stereo not given in full) | -0.452 and 0.947 | -0.862 (inactive) and 0.322 (inactive) | -0.1 and -0.498 | -0.14 and -0.299 | 0.838 and 0.84 | 0.506 and 0.368 | 0.697 and 0.476 | 0.31 and -0.264 | -0.937 and -1.09 | 0.0026 and -0.279
C=CC[C@@H](O)c1ccc(O)c(F)c1 | 0.27 and 0.242 | 0.276 (inactive) and 0.895 (inactive) | -0.478 and -0.553 | -0.214 and -0.196 | 0.818 and 0.758 | -0.301 and -0.323 | -0.0711 and -0.495 | -0.601 and -0.896 | -1.22 and -1.15 | -1.51 and -1.15
